According to the supplement of paper PMC6555819:

What follows are sequences tested on VDR:RXRa (NR concentration 270 nM, RXRa partner concentration 90 nM) (assay: PBM binding z-score (relative to random genomic background probes); higher = stronger binding; sequences stand for … in GC…GCGATTGACAGCGTAGAATGAAGG).
Experimental: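 Protein-binding microarray (Agilent 4x180K custom design, double-stranded 60-nt probes: 5' GC cap, 34-nt variable region, 24-nt constant primer region; full probe sequence given). Purified or IVT nuclear receptor:RXRα heterodimers (3:1 NR:RXRα, mostly 270:90 nM) or homodimers were incubated for 1 h in PBS with 2% milk and no ligand, then detected with Alexa488 antibodies. Fluorescence from o1-orientation probes (~5 replicates averaged) was converted to z-scores against 500 random hg19 background probes. Variable regions are seed direct-repeat (DR0–DR5) sites, all their single-nucleotide variants and half-site ablations.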

Sequence	PBM binding z-score
TCGAGTAGGTTAGTCGGGGTATTCAGCCAACATA	0.453
CTCGAAAGGTCGGTTGAGGTGAGCATACGGATAA	2.26
TCATATAGGTAAATTCTAGGTGAAAGTCCGATCT	1.14
CCTACTGGGCCACGAAAGGTCATTAATTCAGTGA	3.74
CTCGATAGGTCGGTTGAGGTGAGTATACGGATAA	0.436
AGAATGAGGTTATTACGATCAGGGAATTGCGGTC	1.99
TATAGAGGGTCAAAGGCCAGAGTACGAATGTCGA	3.83
CCTGCTAGGCCATGGTCAGCTAATCTACAGTATG	-0.543
TAGCCTAGGTCATGCGGACCAGTATAGTGTCGGC	1.99
ACTATTAGTTGAGACGAGGGCAACGGATAGGTTG	0.66
AGTATTAGTTGACTTAGGGCAACCGATACGACGC	0.573
TCGAGTAGGGTAGGGGCATTCAGAATGGCGTCGA	0.426
AGAACGAGAGCACGCTGAGTTGATAGCAGAGTAG	-0.462
TCATATAGGTAAACAAGTGAAAGTCCGTAAGTTA	1.09
CGAACTAGGTCATCCAGTACAGTGAATACATTGA	5.08
TCATATAGGTAAACAGGTGATAGTCCGTAAGTTA	0.955
CGTTACGGGTCACTCCAGGTTATAGCATCGGAGT	4.5
AGTCAACGTTCAGGACGAGGTAACGTAAAGCACG	-0.317
CGTCCAAGGTCAAAGGCCAGTGAAGAGATGACGG	4.14
CGTCCAAGGTCAGCAGGTCAGTGATAGCGACGTG	3.91

Sequence	PBM binding z-score
ATCTCTTGGTAAGACTCAGTTCAGTGAAGAACGC	0.946
GCGACTGAGGCAAAGCAGGTTACCATAAGGTTGG	-0.292
CAAACTAGGTCAAGGTCAAAGCCGGTTTGTGCCA	4.95
CCTAGTTGGTCAGTAGGTCACACACCGGATATGA	1.91
CGTCCAAGGTCACAGGTCAGTGAAGAGATGACGG	4.91
CAAACTAGGTCAAGAAGTCAAAGTCCGCTTCCCG	1.93
TCTAGCCGGCCAGAGGGTCACTCAAGAGGTACGG	1.41
TCTCGGAGGACTCGAAGGTCAGAGCTTTCCAGAG	0.759
GTACCAAGGTGATTAGGTCGTTGATGAGTAGGCG	0.223
ATCTCTAGGTTAAGTTCAGTGAAAGATCGATAGA	2.37
TCGAGCAGGTTAGGGGCATTCAGAATGGCGTCGA	0.187
ATCTCTAGGTAAAAGTTCATTGAATCCCGAGGAT	2.82
CCTATTAGTCGACCATAAGGGCAACCGAAGCTCG	0.145
GGATATAGGTAATACAAGGTGAAAGTCCGATTGT	0.64
CCTATTAGTTCACCATAAGGGCAACCGAAGCTCG	2.6
TCTTGTAGATCAATAGAGGTTAAGGAAGTGCGCT	1.77
CGTCCATGGTCAGCAGGTCAGTGAAAGCGACGTG	0.0484
ACAGACAGGTGAAGAAGGTAACTCAGGCTATCAT	0.439
TCAGACAGGTGAAAGTAACTCAGGTACGCAGTCG	0.591
GTACCAAGGTGAATAGGTCGTTTATGAGTAGGCG	1.07
